In PubChem BioAssay AID1307 (SRMLSC, 2008):
Fewer than 10 of roughly 1,200 compounds were called active.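 The calls were made as follows: active = inhibition reaching a set limit at one or more tested concentrations; inactive = inhibition under that limit at every dose.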 A selection follows. Potency and affinity values are given separately.

Assay: RAM pathway signaling blockade in S. cerevisiae – dose response (AID 1307);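 also: 0% = DMSO vehicle wells and 100% = 10 µM 1-NA-PP1 control; higher inhibition means more yeast growth since RAM block rescues cells from 5-FOA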
Settings: S. cerevisiae RAM network URA3 reporter, 5-FOA growth OD615, hits give high values, yeast express analog-sensitive mutant Cbk1 kinase; at 100 µM unless noted

Max inhibition, inactive:
COc1ccc(C(=O)NNC(=O)C(Cc2ccc(O)cc2)NC(=O)c2ccccc2NC(=O)c2ccc(OC)cc2)cc1 (centres undefined) 3.19%, COC(=O)[C@H](Cc1ccccc1)NC(=O)[C@@]1(C)C[C@@H]1[C@@H](NC(=O)OCc1ccccc1)c1ccccc1 5.9%, O=C(CCC(=O)c1ccc(Oc2ccccc2)cc1)Nc1cccc(Cl)c1Cl 3.23% [at 25 µM], COc1cccc(/C=C(/C(=O)OCC(=O)NC2CCCC(C)C2C)c2ccccc2)c1 (centres undefined) 7.65% [at 50 µM], Cc1ccc(C(=O)C(OC(=O)CCC(=O)Nc2cccc(C)c2)c2ccccc2)cc1 (centres undefined) 5.19%, CCOC(=O)c1ccc(COC(=O)c2ccc3c(c2)-c2ccccc2C3=O)cc1 5.23% [at 25 µM], CCOC(=O)C1CCN(S(=O)(=O)C(F)(F)c2nc3ccccc3s2)CC1 2.1% [at 0.391 µM], Clc1ccc(-c2nnc(CSc3nnc(-c4cccs4)o3)o2)cc1 2.52% [at 3.125 µM], CCSC1=N/C(=C/c2ccsc2)C(=O)N1c1ccccc1 3.18%, CCCNC(=O)c1ccccc1NC(=O)c1ccc(CSc2ccccc2)cc1 5.46% [at 50 µM], Cc1ccc(C2=NN(Cc3nnc(-c4ccccc4)o3)C(=O)SC2)cc1 3.29%, O=C(NCc1ccccc1)c1ccc(S(=O)(=O)N2CCCc3ccccc32)cc1 2.24%, O=[N+]([O-])c1ccc(N/N=C/c2sc(N3CCOCC3)nc2-c2ccccc2)c(S(=O)(=O)Nc2ccc(Cl)cc2)c1 8.74%, CN(C)S(=O)(=O)c1ccc2[nH]cc(/C=C/c3nc4ccccc4c(=O)n3-c3ccccc3)c2c1 10.9%, CN(C)c1nc(SCCOC(=O)COc2ccc(Cl)cc2Cl)nc(N(C)C)n1 1.44% [at 0.782 µM], O=C(c1cccs1)n1nc(-c2ccc(Cl)cc2)nc1NCc1ccco1 2.48%, O=C(C(Sc1ccccc1)c1ccccc1)N1CCN(c2ccccc2)CC1 (centres undefined) 2.99% [at 3.125 µM], CCOC(=O)c1c(NC(=S)Nc2ccc(OC)cc2)sc2c1CCCCC2 3.37% [at 1.563 µM], O=C(/C=C/c1ccc(-c2ccccc2)o1)c1ccccc1 5.06%, O=C(Cn1cc(C(=O)c2ccco2)c2ccccc21)NC1CCCCC1 3.76% [at 0.391 µM], O=C1CCC(/C=C/c2ccccc2)=NN1Cc1ccc(Cl)c(Cl)c1 3.06%, C=CCO/N=C(/C)c1c(O)c(CC)c(-c2ccccc2)n(-c2ccccc2)c1=O 2.56% [at 0.391 µM], CCOC(=O)c1cccc(NC(=O)CSc2nnc(COc3ccccc3C)o2)c1 2.04% [at 50 µM], Cc1c(NC(=S)NC(=O)Cc2ccccc2)cccc1C(=O)O 2.43% [at 0.196 µM], COc1cc(NC(=O)c2ccc3c(c2)OCO3)c2ncccc2c1 4.22%, C/C(=N\OC(=O)c1ccc(OC(C)C)cc1)c1ccc(C)c(C)c1 3.12%, Cc1ccc(N(CCCCN2C(=O)c3ccccc3C2=O)C(=O)c2cccs2)cc1 4.25%, Cc1ccc(S(=O)(=O)N2c3cc(C)ccc3OCC2C(C)(C)C)cc1 (centres undefined) 3.04%, COc1ccc(C(=O)COC(=O)C(CCSC)NS(=O)(=O)c2ccc(Cl)cc2)cc1 (centres undefined) 2.78% [at 25 µM], COCCn1c(=NC(=O)c2sc3ccccc3c2Cl)sc2cc(S(N)(=O)=O)ccc21 4.98% [at 50 µM], CCOc1ccc(/C=C2/SC(=S)N(C(C(=O)O)c3ccccc3)C2=O)cc1OCC (centres undefined) 3.65%, Cc1ccc(-n2c(SCC(=O)N3CCCc4ccccc43)nnc2-c2cccnc2)c(C)c1 3.12% [at 50 µM], O=C(O)c1cc(Sc2ccc(Br)cc2)nc2ccccc12 4.44% [at 50 µM], CCCCc1ccc(N=N/C(C(=O)Nc2ccccc2OC)=C(/C)O)cc1 4.87% [at 50 µM], O=C(COC(=O)CCN1C(=O)/C(=C\C=C\c2ccccc2)SC1=S)Nc1ccc(Br)cc1 9.41%, O=C(Nc1ccn(Cc2cccc3ccccc23)n1)c1cccnc1 3.63%, CCN(CC)S(=O)(=O)c1cccc(-c2nnc(SCCCC(=O)c3ccccc3)o2)c1 3.65%, O/N=C/c1cc(Br)ccc1OCc1cccc(F)c1 1.58% [at 0.196 µM], COC(=O)c1scc(C)c1N/N=C(\C)c1ccc(F)cc1F 8.43%, CCCc1nn(C)c(C(=O)Nc2ccc(C(C)(C)C)cc2)c1Cl 3.4%, CCCCOn1c(C)c(C(=O)OCC)c2c3no[n+]([O-])c3ccc21 2.31%, O=C(NCc1ccc2c(c1)OCO2)c1cc(-c2ccccn2)nc2ccccc12 4.19% [at 3.125 µM], CC(C)(CNC(=S)NCCc1ccccc1)CNC(=S)NCCc1ccccc1 4.96%, CCOC(=O)C(C)Sc1cc(CS(=O)(=O)c2ccccc2)nc(-c2ccccc2)n1 (centres undefined) 5.53%, CCN(CC)S(=O)(=O)c1cc(NS(=O)(=O)c2c(Cl)cccc2Cl)ccc1C 3.03% [at 50 µM], Cc1ccccc1-c1nnn(CC(=O)Nc2ccc3c(c2)OCCO3)n1 4.6%, O=C(O)CCN1C(=O)/C(=C/c2cn(-c3ccccc3)nc2-c2cccs2)SC1=S 5.53%, COc1ccc(C(=O)/C=C/c2ccc(OC)c(COc3ccc(F)cc3)c2)cc1 5.41%, CC(CCc1ccccc1)NC(=O)CNC(=S)N(Cc1cccs1)C1CCCC1 (centres undefined) 3.28%, COc1ccc(-c2ccc(-c3noc(-c4cccc(OC)c4)n3)c(OC)n2)cc1 4.12%, CC1(C)CC(C(CCN(Cc2ccccc2)C(=O)c2ccco2)c2ccc(F)cc2)CCO1 (centres undefined) 4.56% [at 50 µM], C=C(C)COc1ccc(-c2[nH]ncc2Oc2ccccc2OCC)c(O)c1 3.4%, CCOC(=O)c1sc(-c2ccccc2)cc1NC(=O)c1ccc(S(=O)(=O)N(CCOC)CCOC)cc1 1.69% [at 12.5 µM], O=C1Nc2ccccc2/C1=N\N=C\C1=C(N2CCOCC2)C(=C\c2ccccc2)/CC1 19.6%, O=S(=O)(Nc1nc2ccccc2nc1Nc1ccc2c(c1)OCCO2)c1cccs1 5.19%, Cc1cc(C)c(C)c(S(=O)(=O)N2CCC(C(=O)OCC(=O)N3c4ccccc4NC(=O)C3(C)C)CC2)c1C 4.49%, CCOC(=O)c1ccc(NC(=O)Nc2ccc3c4c(cccc24)C(=O)N3CC)cc1 3.19%, CC(C)c1ccc(CNc2cc(N3CCCC3)ccc2[N+](=O)[O-])cc1 5.27%, CCCCc1ccc(-c2csc(/C(C#N)=C\c3ccc(C)o3)n2)cc1 5.43%, O=C(CN(Cc1cccs1)C(=O)CSc1nnc(COc2ccccc2)o1)NC1CCCC1 3.76%, COc1ccc(/C=C2\SC(=O)N(CCC(=O)Nc3ccccc3)C2=O)cc1OC 3.41%, Cc1cc2c(C)ccc(C)c2nc1SCC(=O)c1cccs1 5.59% [at 25 µM], COc1ccc(O[C@H]2C=C[C@@H](c3ccccc3)O[C@@H]2CO/N=C(\C)CCC(=O)OC[C@H]2O[C@H](c3ccccc3)C=C[C@@H]2Oc2ccc(OC)cc2)cc1 6.56%, Cc1ccc(S(=O)(=O)N2CCC(=O)N(C(COCc3cccc(C(F)(F)F)c3)C(C)C)CC2)cc1 (centres undefined) 2.65% [at 0.782 µM], CCOC(=O)c1c(NC(=O)CSc2nnc(-c3ccco3)o2)sc(C)c1C 4.63% [at 0.391 µM], CCOC(=O)c1cc(C(C)C)sc1NC(=O)COC(=O)CCS(=O)(=O)c1ccccc1 3.24% [at 50 µM], Cc1c(N=Nc2ccc(N(C)C)cc2)c(=O)n(-c2ccccc2)n1C 20.4%, COc1ccc(N(CC(=O)NCCSCc2ccco2)S(=O)(=O)c2ccc(C)cc2)cc1 4.74% [at 50 µM], Cc1ccc(N=C(NOCc2ccc(Cl)cc2Cl)c2nonc2N)c(C)c1 5.27%, CCOC(=O)c1sc(NC(=O)CSc2nnc(-c3ccc(OC)cc3)n2CCOC)nc1C 1.33% [at 0.782 µM], CCC(=O)NC(=S)Nc1ccc(NC(=S)NC(=O)c2ccccc2)cc1 5.34% [at 50 µM], O=C(CSc1nnc(-c2ccccc2Br)o1)N1CCc2ccccc2C1 2.54%, N#Cc1ccsc1NC(=O)COC(=O)CCCSc1nc2ccccc2s1 2.77% [at 50 µM], O=C(/C=C/c1cccc([N+](=O)[O-])c1)NCCSCc1ccccc1Cl 1.79% [at 6.25 µM], Clc1ccc(CSc2nnc(/C=C/c3ccccc3)o2)cc1 2.78% [at 25 µM], CCSc1ccc(-c2nn(-c3ccccc3)cc2/C=C(/C#N)C(=O)NCCCOC)cc1 13%, CCOC(=O)c1c(-c2cccs2)csc1NC(=O)COC(=O)c1c(C)noc1C 4.68%, Cc1ccc(NC2=Nc3ccccc3N3C2=Nc2c(c(C)nn2-c2ccccc2)C3c2ccc(O)c(O)c2)cc1 (centres undefined) 6.97%, COc1ccc(C(=O)CSc2nc(C(C)(C)C)nc3ccccc23)cc1 2.25% [at 1.563 µM]
